# Data taken from article PMC7862700, “An all-to-all approach to the identification of sequence-specific readers for epigenetic DNA modifications on cytosine”.
# Columns and labels:
# Test in all cases: DAPPL (digital affinity profiling via proximity ligation, sequencing); 10 mM Tris-HCl pH 7.5, 50 mM NaCl, 1 mM DTT, 4% glycerol, room temperature, 30 min; GST-TFs on glutathione beads, 16-mer random dsDNA library, 0.1% formaldehyde crosslink after washing; high values mean tight binding
# FEV = molecular target: T1, FEV (Homo sapiens, UniProt Q99581 1-238); details: protein: recombinant; tags: N-terminal GST; dsDNA, one strand shown
# T1 sequence: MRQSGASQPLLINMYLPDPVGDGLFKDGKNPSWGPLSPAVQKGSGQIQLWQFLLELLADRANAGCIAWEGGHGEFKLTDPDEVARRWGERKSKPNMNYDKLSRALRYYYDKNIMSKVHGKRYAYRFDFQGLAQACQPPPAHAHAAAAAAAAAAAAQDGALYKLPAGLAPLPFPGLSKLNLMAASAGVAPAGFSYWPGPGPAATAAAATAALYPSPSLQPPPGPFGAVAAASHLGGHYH
# Procedure, shortened: (§1)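 Pools were built from human transcription factors expressed in yeast as GST fusions, captured on glutathione beads and DNA-barcoded, along with a tag-only sample. Incubation with 200 nmole of a 16-mer random double-stranded DNA library lasted 30 min at room temperature in Tris/NaCl/DTT/glycerol buffer, and was followed by washing, 0.1% formaldehyde crosslinking, proximity ligation, PCR amplification and Illumina NextSeq500 sequencing. Binding signal is the quotient of each hexamer's read frequency for a factor and its frequency for the tag-only sample.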
# ETV5 = ETV5 (Homo sapiens, UniProt P41161 1-510); details: protein: recombinant; tags: N-terminal GST; dsDNA, one strand shown
# ETV5, sequence (P41161 whole entry): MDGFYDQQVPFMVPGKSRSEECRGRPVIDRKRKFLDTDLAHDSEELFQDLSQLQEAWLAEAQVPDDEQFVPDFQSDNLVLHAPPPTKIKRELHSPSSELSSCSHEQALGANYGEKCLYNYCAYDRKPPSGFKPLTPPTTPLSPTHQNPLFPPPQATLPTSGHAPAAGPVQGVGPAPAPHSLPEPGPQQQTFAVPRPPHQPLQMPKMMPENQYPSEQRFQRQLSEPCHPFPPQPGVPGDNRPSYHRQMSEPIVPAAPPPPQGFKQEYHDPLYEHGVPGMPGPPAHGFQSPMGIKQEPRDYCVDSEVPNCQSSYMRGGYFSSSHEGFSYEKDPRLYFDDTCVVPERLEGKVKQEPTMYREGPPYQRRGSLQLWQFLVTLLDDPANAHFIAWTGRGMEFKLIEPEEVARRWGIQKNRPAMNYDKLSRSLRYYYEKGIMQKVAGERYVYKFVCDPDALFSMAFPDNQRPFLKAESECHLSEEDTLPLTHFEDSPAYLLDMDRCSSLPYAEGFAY
# Procedure, shortened: as §1
# HSF1 = HSF1 (Homo sapiens, UniProt Q00613 1-529); details: protein: recombinant; tags: N-terminal GST; chain copies: 3; dsDNA, one strand shown
# HSF1, sequence (Q00613 whole entry): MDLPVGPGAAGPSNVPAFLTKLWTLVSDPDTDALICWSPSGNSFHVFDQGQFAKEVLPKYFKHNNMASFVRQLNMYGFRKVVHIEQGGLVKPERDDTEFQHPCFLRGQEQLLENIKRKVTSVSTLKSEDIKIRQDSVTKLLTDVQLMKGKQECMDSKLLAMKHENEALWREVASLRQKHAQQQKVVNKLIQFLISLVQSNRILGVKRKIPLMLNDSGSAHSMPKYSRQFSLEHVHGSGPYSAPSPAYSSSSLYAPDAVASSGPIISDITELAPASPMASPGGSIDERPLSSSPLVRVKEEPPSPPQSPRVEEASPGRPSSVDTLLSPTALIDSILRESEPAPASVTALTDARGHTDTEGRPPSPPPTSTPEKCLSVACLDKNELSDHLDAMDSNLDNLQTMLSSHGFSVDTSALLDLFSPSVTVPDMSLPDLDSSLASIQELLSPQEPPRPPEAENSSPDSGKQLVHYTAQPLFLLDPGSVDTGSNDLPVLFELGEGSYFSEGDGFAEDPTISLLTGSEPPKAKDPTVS
# Procedure, shortened: as §1
# SPIC = molecular target: T2, SPIC (Homo sapiens, UniProt Q8N5J4 1-248); details: protein: recombinant; tags: N-terminal GST; dsDNA, one strand shown
# T2 sequence: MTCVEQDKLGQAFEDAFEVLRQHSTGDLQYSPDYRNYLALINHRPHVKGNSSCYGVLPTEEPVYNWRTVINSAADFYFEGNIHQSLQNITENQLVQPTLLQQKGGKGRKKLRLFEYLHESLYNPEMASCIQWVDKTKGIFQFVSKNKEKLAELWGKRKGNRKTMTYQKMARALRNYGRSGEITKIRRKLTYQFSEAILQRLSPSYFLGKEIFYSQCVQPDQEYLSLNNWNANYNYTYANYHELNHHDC
# Procedure, shortened: as §1
# ELF4 = ELF4 (Homo sapiens, UniProt Q99607 1-663); details: protein: recombinant; tags: N-terminal GST; dsDNA, one strand shown
# ELF4, sequence (Q99607 whole entry): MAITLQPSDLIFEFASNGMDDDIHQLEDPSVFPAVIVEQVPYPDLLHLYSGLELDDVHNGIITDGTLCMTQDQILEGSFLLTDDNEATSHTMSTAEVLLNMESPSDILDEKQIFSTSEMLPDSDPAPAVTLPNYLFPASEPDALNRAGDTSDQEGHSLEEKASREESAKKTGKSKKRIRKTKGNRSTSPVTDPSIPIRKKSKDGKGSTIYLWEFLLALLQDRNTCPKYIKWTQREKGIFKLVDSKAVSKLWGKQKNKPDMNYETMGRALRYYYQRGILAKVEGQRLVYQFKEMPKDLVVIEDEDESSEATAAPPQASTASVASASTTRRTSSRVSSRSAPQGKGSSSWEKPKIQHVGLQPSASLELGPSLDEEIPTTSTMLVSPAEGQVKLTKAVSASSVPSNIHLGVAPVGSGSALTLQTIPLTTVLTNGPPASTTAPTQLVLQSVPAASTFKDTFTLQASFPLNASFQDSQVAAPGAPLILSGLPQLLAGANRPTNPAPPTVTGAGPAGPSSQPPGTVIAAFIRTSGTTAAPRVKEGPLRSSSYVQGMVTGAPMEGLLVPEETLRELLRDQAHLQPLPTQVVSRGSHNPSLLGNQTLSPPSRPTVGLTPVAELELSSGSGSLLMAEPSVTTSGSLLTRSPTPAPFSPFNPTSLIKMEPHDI
# Procedure, shortened: as §1
# ELK4 = molecular target: T3, ELK4 (Homo sapiens, UniProt P28324-2 1-405); details: protein: recombinant; tags: N-terminal GST; dsDNA, one strand shown
# T3 sequence: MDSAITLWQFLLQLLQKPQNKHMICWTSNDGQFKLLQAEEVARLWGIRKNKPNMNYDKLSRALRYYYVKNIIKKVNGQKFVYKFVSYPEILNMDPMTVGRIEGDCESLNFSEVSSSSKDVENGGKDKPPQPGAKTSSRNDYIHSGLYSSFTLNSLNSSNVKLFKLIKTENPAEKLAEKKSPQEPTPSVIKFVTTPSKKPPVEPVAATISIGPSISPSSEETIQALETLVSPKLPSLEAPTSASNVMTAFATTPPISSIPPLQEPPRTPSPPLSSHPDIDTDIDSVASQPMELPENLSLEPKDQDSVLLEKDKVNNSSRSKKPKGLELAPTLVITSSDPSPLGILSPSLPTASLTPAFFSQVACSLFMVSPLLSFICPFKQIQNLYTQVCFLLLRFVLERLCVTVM
# Procedure, shortened: as §1
# ETV2 = molecular target: T4, ETV2 (Homo sapiens, UniProt O00321 1-342); details: protein: recombinant; tags: N-terminal GST; dsDNA, one strand shown
# T4 sequence: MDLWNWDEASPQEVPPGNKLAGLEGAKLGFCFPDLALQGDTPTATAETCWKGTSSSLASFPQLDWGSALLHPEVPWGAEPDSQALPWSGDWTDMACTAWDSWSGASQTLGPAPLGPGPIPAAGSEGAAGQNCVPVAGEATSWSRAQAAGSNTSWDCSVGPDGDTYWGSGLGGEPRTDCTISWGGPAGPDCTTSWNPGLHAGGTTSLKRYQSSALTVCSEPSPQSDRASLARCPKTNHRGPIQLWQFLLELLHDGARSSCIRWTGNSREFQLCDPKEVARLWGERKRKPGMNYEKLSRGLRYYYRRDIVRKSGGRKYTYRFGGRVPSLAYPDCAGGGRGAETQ
# Procedure, shortened: as §1
# ELF3 = molecular target: T5, ELF3 (Homo sapiens, UniProt P78545 1-371); details: protein: recombinant; tags: N-terminal GST; dsDNA, one strand shown
# T5 sequence: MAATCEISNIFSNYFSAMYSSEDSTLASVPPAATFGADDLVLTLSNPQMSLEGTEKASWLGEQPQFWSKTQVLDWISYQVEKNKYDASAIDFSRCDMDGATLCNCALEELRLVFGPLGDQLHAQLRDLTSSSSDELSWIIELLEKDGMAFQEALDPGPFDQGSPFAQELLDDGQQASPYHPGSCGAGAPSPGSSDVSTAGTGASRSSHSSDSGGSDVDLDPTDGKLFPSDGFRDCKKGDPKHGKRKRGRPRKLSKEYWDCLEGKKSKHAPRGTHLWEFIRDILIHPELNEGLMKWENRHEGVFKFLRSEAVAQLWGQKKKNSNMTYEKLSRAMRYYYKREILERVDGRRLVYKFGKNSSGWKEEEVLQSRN
# Procedure, shortened: as §1
# CRX = CRX (Homo sapiens, UniProt O43186 1-299); details: protein: recombinant; tags: N-terminal GST; dsDNA, one strand shown
# CRX, sequence (O43186 whole entry): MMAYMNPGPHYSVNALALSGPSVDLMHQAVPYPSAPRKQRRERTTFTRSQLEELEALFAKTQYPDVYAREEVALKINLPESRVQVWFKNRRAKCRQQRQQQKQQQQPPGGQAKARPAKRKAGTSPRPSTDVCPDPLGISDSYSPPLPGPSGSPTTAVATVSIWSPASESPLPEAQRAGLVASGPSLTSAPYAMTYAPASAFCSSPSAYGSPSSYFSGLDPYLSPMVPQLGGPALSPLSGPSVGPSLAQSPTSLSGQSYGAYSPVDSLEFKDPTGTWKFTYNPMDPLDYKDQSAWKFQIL
# Procedure, shortened: as §1
# ETV1 = ETV1 (Homo sapiens, UniProt P50549 1-477); details: protein: recombinant; tags: N-terminal GST; dsDNA, one strand shown
# ETV1, sequence (P50549 whole entry): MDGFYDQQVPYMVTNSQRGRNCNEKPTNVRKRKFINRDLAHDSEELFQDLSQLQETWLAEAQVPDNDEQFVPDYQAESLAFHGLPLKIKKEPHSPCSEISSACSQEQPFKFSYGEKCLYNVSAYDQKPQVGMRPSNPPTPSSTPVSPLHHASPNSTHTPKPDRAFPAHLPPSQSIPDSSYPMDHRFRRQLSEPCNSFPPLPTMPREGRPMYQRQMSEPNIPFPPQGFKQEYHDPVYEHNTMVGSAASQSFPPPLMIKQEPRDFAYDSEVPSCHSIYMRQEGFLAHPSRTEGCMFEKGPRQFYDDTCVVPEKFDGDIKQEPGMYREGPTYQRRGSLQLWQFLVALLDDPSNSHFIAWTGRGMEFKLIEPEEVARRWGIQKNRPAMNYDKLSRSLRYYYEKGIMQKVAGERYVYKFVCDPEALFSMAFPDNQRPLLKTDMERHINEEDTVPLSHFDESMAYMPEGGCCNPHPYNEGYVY
# Procedure, shortened: as §1
# ERF = molecular target: T6, ERF (Homo sapiens, UniProt P50548 1-548); details: protein: recombinant; tags: N-terminal GST; dsDNA, one strand shown
# T6 sequence: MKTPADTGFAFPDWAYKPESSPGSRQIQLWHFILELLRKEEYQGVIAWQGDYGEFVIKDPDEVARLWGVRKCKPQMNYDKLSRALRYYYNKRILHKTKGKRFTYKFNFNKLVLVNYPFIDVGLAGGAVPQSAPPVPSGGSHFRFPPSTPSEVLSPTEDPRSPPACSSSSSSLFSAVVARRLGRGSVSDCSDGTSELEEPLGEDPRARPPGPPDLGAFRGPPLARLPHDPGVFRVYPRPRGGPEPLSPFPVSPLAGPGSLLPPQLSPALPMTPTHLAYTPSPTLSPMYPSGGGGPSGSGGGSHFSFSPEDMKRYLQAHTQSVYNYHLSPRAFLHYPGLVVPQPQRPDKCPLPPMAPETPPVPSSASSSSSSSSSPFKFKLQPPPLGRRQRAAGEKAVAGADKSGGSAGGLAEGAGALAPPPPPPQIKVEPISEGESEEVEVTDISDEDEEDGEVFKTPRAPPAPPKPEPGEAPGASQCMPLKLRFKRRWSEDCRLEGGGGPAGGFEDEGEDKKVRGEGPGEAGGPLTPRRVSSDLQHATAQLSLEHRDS
# Procedure, shortened: as §1
# ETV3L = molecular target: T7, ETV3L (Homo sapiens, UniProt Q6ZN32 1-361); details: protein: recombinant; tags: N-terminal GST; dsDNA, one strand shown
# T7 sequence: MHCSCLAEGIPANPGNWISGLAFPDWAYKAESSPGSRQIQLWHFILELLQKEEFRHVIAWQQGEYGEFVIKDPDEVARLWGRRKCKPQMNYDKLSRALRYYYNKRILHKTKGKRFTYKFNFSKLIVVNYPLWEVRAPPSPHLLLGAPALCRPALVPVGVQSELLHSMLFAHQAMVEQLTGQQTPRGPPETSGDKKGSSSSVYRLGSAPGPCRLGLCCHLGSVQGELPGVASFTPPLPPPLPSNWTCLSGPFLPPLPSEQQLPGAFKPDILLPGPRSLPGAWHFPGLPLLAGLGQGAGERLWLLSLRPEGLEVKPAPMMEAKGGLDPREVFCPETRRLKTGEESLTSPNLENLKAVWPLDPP
# Procedure, shortened: as §1
# ETS2 = molecular target: T8, ETS2 (Homo sapiens, UniProt P15036 1-469); details: protein: recombinant; tags: N-terminal GST; dsDNA, one strand shown
# T8 sequence: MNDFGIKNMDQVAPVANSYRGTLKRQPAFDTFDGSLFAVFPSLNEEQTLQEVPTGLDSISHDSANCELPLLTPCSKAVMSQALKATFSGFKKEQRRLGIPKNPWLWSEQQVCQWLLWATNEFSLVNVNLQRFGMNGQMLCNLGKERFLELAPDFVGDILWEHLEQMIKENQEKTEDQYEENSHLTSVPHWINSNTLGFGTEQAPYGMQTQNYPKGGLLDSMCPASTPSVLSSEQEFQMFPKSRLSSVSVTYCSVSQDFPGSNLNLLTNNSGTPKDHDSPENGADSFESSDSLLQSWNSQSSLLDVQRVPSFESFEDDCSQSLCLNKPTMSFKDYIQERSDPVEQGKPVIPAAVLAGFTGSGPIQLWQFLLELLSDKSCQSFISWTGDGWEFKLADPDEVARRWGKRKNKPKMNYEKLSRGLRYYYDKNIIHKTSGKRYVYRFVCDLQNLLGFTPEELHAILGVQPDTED
# Procedure, shortened: as §1
# SPDEF = molecular target: T9, SPDEF (Homo sapiens, UniProt O95238 1-335); details: protein: recombinant; tags: N-terminal GST; dsDNA, one strand shown
# T9 sequence: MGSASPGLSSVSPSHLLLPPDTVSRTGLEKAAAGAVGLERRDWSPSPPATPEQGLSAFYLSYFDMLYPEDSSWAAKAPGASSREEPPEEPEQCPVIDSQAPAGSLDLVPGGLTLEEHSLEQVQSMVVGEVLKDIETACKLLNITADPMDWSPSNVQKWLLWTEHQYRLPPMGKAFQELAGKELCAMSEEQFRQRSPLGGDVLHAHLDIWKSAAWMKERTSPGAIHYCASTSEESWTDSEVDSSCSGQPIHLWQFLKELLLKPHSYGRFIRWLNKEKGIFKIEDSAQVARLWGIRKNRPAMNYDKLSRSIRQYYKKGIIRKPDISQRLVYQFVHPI
# Procedure, shortened: as §1
# ETV7 = molecular target: T10, ETV7 (Homo sapiens, UniProt Q9Y603 1-341); details: protein: recombinant; tags: N-terminal GST; dsDNA, one strand shown
# T10 sequence: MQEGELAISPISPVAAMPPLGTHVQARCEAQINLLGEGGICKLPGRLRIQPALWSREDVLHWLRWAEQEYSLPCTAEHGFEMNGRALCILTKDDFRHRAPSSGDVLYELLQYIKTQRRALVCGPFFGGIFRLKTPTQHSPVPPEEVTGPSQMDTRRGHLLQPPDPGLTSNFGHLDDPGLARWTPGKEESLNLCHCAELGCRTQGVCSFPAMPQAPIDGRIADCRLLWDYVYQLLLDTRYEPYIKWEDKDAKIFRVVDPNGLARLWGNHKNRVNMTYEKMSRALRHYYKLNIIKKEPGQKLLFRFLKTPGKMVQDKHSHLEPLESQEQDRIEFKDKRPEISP
# Procedure, shortened: as §1
# ELF5 = molecular target: T11, ELF5 (Homo sapiens, UniProt Q9UKW6-2 1-255); details: protein: recombinant; tags: N-terminal GST; dsDNA, one strand shown
# T11 sequence: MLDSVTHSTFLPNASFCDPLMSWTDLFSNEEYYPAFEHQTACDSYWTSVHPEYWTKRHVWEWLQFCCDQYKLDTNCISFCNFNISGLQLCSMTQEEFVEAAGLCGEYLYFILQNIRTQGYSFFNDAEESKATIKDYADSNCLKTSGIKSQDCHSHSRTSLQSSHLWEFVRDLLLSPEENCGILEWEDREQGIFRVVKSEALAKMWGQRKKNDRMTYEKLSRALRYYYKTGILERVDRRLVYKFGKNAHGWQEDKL
# Procedure, shortened: as §1
# ETV3 = molecular target: T12, ETV3 (Homo sapiens, UniProt P41162-2 1-143); details: protein: recombinant; tags: N-terminal GST; dsDNA, one strand shown
# T12 sequence: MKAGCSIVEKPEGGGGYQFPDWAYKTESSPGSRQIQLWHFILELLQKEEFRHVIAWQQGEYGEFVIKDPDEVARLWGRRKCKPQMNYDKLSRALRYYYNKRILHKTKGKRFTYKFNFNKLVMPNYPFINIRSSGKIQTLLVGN
# Procedure, shortened: as §1
# ETV6 = ETV6 (Homo sapiens, UniProt P41212 1-452); details: protein: recombinant; tags: N-terminal GST; dsDNA, one strand shown
# ETV6, sequence (P41212 whole entry): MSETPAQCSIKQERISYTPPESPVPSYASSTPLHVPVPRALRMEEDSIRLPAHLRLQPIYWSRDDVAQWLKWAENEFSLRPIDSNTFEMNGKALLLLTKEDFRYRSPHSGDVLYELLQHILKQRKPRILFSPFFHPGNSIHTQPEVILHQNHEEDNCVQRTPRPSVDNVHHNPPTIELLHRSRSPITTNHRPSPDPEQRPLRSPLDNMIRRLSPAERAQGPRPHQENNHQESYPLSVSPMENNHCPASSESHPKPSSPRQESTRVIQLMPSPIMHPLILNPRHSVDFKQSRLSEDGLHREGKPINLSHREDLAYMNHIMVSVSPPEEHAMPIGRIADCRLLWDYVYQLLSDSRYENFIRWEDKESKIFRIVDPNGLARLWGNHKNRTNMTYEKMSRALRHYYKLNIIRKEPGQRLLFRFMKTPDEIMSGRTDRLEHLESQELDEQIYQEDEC
# Procedure, shortened: as §1
sequence,measurement,setting,value
AAAAAG,binding signal,FEV,"1.2 fold enrichment (6-mer frequency, TF over GST control)"
same,binding signal,ETV5,"1.3 fold enrichment (6-mer frequency, TF over GST control)"
same,binding signal,HSF1,"1.34 fold enrichment (6-mer frequency, TF over GST control)"
same,binding signal,SPIC,"1.13 fold enrichment (6-mer frequency, TF over GST control)"
same,binding signal,ELF4,"1.26 fold enrichment (6-mer frequency, TF over GST control)"
same,binding signal,ELK4,"1.32 fold enrichment (6-mer frequency, TF over GST control)"
same,binding signal,ETV2,"1.08 fold enrichment (6-mer frequency, TF over GST control)"
same,binding signal,ELF3,"1.28 fold enrichment (6-mer frequency, TF over GST control)"
same,binding signal,CRX,"1.2 fold enrichment (6-mer frequency, TF over GST control)"
same,binding signal,ETV1,"1.26 fold enrichment (6-mer frequency, TF over GST control)"
same,binding signal,ERF,"1.22 fold enrichment (6-mer frequency, TF over GST control)"
same,binding signal,ETV3L,"1.26 fold enrichment (6-mer frequency, TF over GST control)"
same,binding signal,ETS2,"1.23 fold enrichment (6-mer frequency, TF over GST control)"
same,binding signal,SPDEF,"1.18 fold enrichment (6-mer frequency, TF over GST control)"
same,binding signal,ETV7,"1.32 fold enrichment (6-mer frequency, TF over GST control)"
same,binding signal,ELF5,"1.24 fold enrichment (6-mer frequency, TF over GST control)"
same,binding signal,ETV3,"1.23 fold enrichment (6-mer frequency, TF over GST control)"
same,binding signal,ETV6,"1.21 fold enrichment (6-mer frequency, TF over GST control)"
